Assay results reported in PubChem BioAssay AID1628 (Sanford-Burnham Center for Chemical Genomics, 2009).
The campaign covered roughly 190,000 compounds. About 930 (0.49%) were called active. The list shows a part of the results. Measured potencies and affinities stand elsewhere. Values without a mark were called inactive.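 How the source made its calls: active means z-score of insulin promoter reporter brightness in nuclei below -3 at 5 µM, with at least 500 cells counted; inconclusive means wells with under 500 cells, flagged as toxic or sparse; inactive means the rest.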

Assay: insulin promoter down-regulators in MIN6 cells, imaging, high-content screening, mouse beta cells (AID 1628)
Settings: MIN6 insulin promoter GFP reporter, at 5 µM, stronger effect = lower value

Row | Compound | z-score
1 | Cc1nc2ccccn2c1C(=O)NCc1ccc2c(c1)OCO2 | -5.57 (active)
2 | COc1ccccc1NC(=O)Cn1cc(C(=O)c2ccco2)c2ccccc21 | -4.69 (active)
3 | Cc1cc(-c2nc3ncccc3o2)ccc1N | 1.34
4 | COc1cc2c(cc1OC)-c1nncn1C(C)(C)C2 | 3.76
5 | COCCNC(=S)N/N=C/c1ccc(-c2ccc([N+](=O)[O-])cc2)o1 | 5.22
6 | CCOC(=O)CN1C(=O)S/C(=C/c2ccc(N3CCCCC3)o2)C1=O | 5.8
7 | CCCOC(=O)CSc1nnc(-c2ccc(Cl)cc2Cl)o1 | -1.15
8 | COc1ccc(CN=Cc2[nH]c3ccc(Br)c(Cl)c3c2O)cc1 | 8.49
9 | Fc1ccc(C2NCCn3cccc32)cc1 (stereo unspecified) | 3.94
10 | CN(C)c1ccc(/C=C(\C#N)C(=O)Nc2nc3c(s2)CCN(Cc2ccccc2)C3)cc1 | 15.1
11 | COC(=O)c1c(NC(=O)CC2Nc3cc(C)c(C)cc3NC2=O)sc(C)c1C (stereo unspecified) | 6.44
12 | CS(=O)(=O)N1CCc2cc(-c3csc(NC(=O)Cc4cccs4)n3)ccc21 | -3.24 (active)
13 | COc1ccc(CNC(=O)/C=C/c2ccco2)cc1OC | 1.08
14 | Cc1cc(Cl)n2nc(C)c(-c3ccc(Cl)cc3)c2n1 | -5.26 (active)
15 | CCc1ccc2nc3sc(C(=O)N4CCc5ccccc54)c(N)c3cc2c1 | 4.93
16 | O=C(CSc1ccccn1)Nc1cccc2ccccc12 | 2.55
17 | CC1(C)OC(=O)N(CC(=O)Nc2cccc(C(F)(F)F)c2)C1(C)O (stereo unspecified) | 0.44
18 | Cc1cccc(N2CCN(C(c3ccccc3)c3nnnn3CC3CCCO3)CC2)c1C (stereo unspecified) | -3.05 (active)
19 | CCN(C(=O)COC(=O)c1cccnc1Nc1cccc(C(F)(F)F)c1)C1CCS(=O)(=O)C1 (stereo unspecified) | -4.37 (active)
20 | CC(=O)Nc1sc(/C(C#N)=C\c2cccc(Cl)c2)nc1-c1ccc(C)cc1 | 15.6
21 | O=C(CSc1ccc2nnc(CCNC(=O)c3ccccc3)n2n1)Nc1ccccc1 | 2.32
22 | NC(=O)c1ccc(N2CCN(c3ccc(O)cc3)CC2)c([N+](=O)[O-])c1 | -3.43 (active)
23 | N#C/C(=C/c1ccc(N2CCCCC2)o1)C(=O)Nc1ccc(Cl)cc1 | 17.2
24 | Cc1ccc2nc(SCC(=O)Nc3ccc(C)c([N+](=O)[O-])c3)[nH]c2c1 | -4.5 (active)

Row | Compound | z-score
25 | Cc1ccn2c(Nc3ccccc3C)c(-c3ccccn3)nc2c1 | -3.6 (active)
26 | COC(=O)C1=C(N)n2c(s/c(=C\c3cccnc3)c2=O)=C(C(=O)OC)C1c1cccnc1 (stereo unspecified) | 3.21
27 | COc1ccc(NC(=O)/C(C#N)=C\c2ccc(N3CCOCC3)o2)cc1 | 3.17
28 | C/C(=N/O)c1ccccn1 | 0.09
29 | CCOC(=O)/C(=C\C=C1/Sc2cc(OCC)c(OCC)cc2N1CC)C(C)=O | 16.7
30 | O=C(Nc1nnc(-c2ccc(Cl)s2)o1)C1CC1 | 2.8
31 | Cc1ccc2[nH]c3c(c2c1)CN(C(=O)CN1CCN(Cc2ccc4c(c2)OCO4)CC1)CC3 | -3.96 (active)
32 | CCOC(=O)c1cc2c(ccn2C)n1CC(=O)N1CCC(Cc2ccccc2)CC1 | -3.62 (active)
33 | CC1CCc2cc(F)ccc2N1C(=O)c1ccc2c(c1)OCO2 (stereo unspecified) | -4.9 (active)
34 | COC(=O)c1cccc(N2C(=O)c3cccnc3C2=O)c1 | 0.1
35 | COc1cc(OC)c(OC)cc1/C=C1\Oc2cc(OS(C)(=O)=O)ccc2C1=O | 5.02
36 | NCC12CC3CC(C1)CC(CN)(C3)C2 | 3.09
37 | CN(C)CCCN(C(=O)COc1ccc(Cl)cc1)c1nc2ccc(F)cc2s1 | 1.61
38 | COCCN(CCOC)Cc1cc(=O)oc2cc3c(cc12)CCC3 | 3.14
39 | COCCN(C(=S)Nc1ccc(C)cc1C)C(C)c1cccs1 (stereo unspecified) | 1.14
40 | COc1ccc(-c2cc(C(F)F)n3ncc(C(=O)NCC4CCCO4)c3n2)cc1 (stereo unspecified) | -5.37 (active)
41 | CCOc1ccccc1C(=O)NCC(=O)O | 0.62
42 | CCc1c(C)nc2ncnn2c1N1CCC(C(=O)Nc2ccc(C)cc2)CC1 | -5.25 (active)
43 | COc1ccc2nc(SCC(=O)Nc3c(C)cccc3C)[nH]c2c1 | 3.26
44 | Nc1c(C(=O)N/N=C/c2cccnc2)oc2nc(-c3ccco3)cc(-c3ccco3)c12 | 5.39
45 | CN(C)C(=O)CN(c1ccc2c(c1)OCO2)S(C)(=O)=O | 3.6
46 | O=c1[nH]c2ccccc2c(O)c1O | -0.06
47 | O=C(Cc1nc(-c2ccc([N+](=O)[O-])cc2)cs1)Nc1ccccc1 | 8.58
48 | NC(=O)c1c[nH]c2ccccc12 | -0.45

Row | Compound | z-score
49 | S=C(N/N=C/c1cccs1)NC1CC2CCC1C2 (stereo unspecified) | -3.1 (active)
50 | N#C/C(=C\c1ccc(N2CCOCC2)o1)c1ccccc1 | 4.39
51 | CCCCN(C)CC(O)Cn1cc(/C=C/C(=O)c2cccs2)c2ccccc21 (stereo unspecified) | 4.79
52 | CCOC(=O)c1cnc(-n2nc(C)cc2C)nc1NCc1ccccc1 | -3.75 (active)
53 | CC(=O)c1c(COC(=O)c2ccncc2)nc2ccccc2[n+]1[O-] | 4.18
54 | O=C1S/C(=C\c2ccc(N3CCOCC3)o2)C(=O)N1Cc1ccc(F)cc1 | 8.79
55 | O=C(CSc1nnc(SCc2ccc(Cl)cc2)s1)N1CCOCC1 | -0.99
56 | COc1ccc(C2=CC(c3ccc(OC)c(OC)c3)n3nnnc3N2)c(OC)c1 (stereo unspecified) | -3.02 (active)
57 | COc1ccc(Nc2ncnc3c2cnn3Cc2ccccc2)cc1OC | -4.71 (active)
58 | Cc1c(C(c2ccc([N+](=O)[O-])cc2)c2c(C)n(C)n(-c3ccccc3)c2=O)c(=O)n(-c2ccccc2)n1C | 4.14
59 | CN(c1ccccc1)c1ccc(/C=c2\s/c(=C(/C#N)C(=O)C(C)(C)C)n(Cc3ccco3)c2=O)cc1 | 12.8
60 | Cc1ccc(Nc2nc(N3CCOCC3)c3ccccc3n2)cc1 | -3.61 (active)
61 | CCC(=O)N1c2ccccc2C(N(C(C)=O)c2ccccc2)CC1C (stereo unspecified) | 0.92
62 | COc1cc(C(=O)Oc2ccccc2/C=N/NC(=O)c2ccc(C)c(Cl)c2)cc(OC)c1OC | -5.2 (active)
63 | Cc1ccccc1CN(c1ccc(C(=O)NCC2CCCO2)cc1)S(C)(=O)=O (stereo unspecified) | -4.88 (active)
64 | COc1ccc(-c2c[n+](CC(=O)N3c4ccccc4Sc4ccccc43)c3n2CCC3)cc1 | -3.33 (active)
65 | CSC1=NC(C)(C)CC2(C)Nc3ccccc3N12 (stereo unspecified) | -3.03 (active)
66 | O=C1C=C(Nc2ccccc2)C(=O)c2ccccc21 | -0.04
67 | CNC(=O)c1ccc(-c2sc3nc(N4CCOCC4)c4c(c3c2N)CC(C)(C)OC4)o1 | 3.23
68 | N#C/C(=C/c1ccc(N2CCCCC2)o1)c1cccc(F)c1 | 14.6
69 | COc1cc(OC)c2c(-c3ccccc3)cc(=O)oc2c1 | -1.04
70 | Cc1cn(S(=O)(=O)c2ccc(Br)c3ccccc23)cn1 | -4.36 (active)
71 | Cc1ccc(S(=O)(=O)CCC(=O)NCCN2C(=O)S/C(=C/c3ccc(F)cc3)C2=O)cc1 | -5.68 (active)
72 | Cc1noc(/C=C/c2ccc(-c3ccccc3Cl)o2)c1[N+](=O)[O-] | 8.03

Row | Compound | z-score
73 | COC(=O)c1cc2c(-c3ccccc3)c(C)c3ccccn3c-2c1C(=O)OC | 4.22
74 | CCCCNc1ccc2c3c(cccc13)C(=O)N(CCCC)C2=O | 17.1
75 | COc1ccccc1NC(=S)N(Cc1ccc(C)cc1)Cc1ccccn1 | 1.92
76 | O=C(Cn1nnc(-c2ccc(S(=O)(=O)N3CCCC3)cc2)n1)Nc1ccccc1-n1cccc1 | -4 (active)
77 | CCC(C)(C)n1nnnc1CN(Cc1ccco1)Cc1cc2cc3c(cc2[nH]c1=O)OCO3 | -2.22
78 | CO/N=C/c1ccc(N2CCN(C(=O)c3ccc(F)cc3)CC2)c([N+](=O)[O-])c1 | -5.66 (active)
79 | CC(C)Cn1cc(C(=O)NC2CCN(Cc3ccccc3)CC2)c2c3ccccc3n(C)c2c1=O | -3.06 (active)
80 | CCN(CC)CCN1C(=O)c2oc3ccccc3c(=O)c2C1c1ccccc1 (stereo unspecified) | 3.66
81 | O=C(CN(C1CCCCC1)S(=O)(=O)c1ccccc1)NCc1ccco1 | 0.65
82 | CCc1nc(Nc2ccc(N3CCN(C(C)=O)CC3)cc2)c2oc3ccccc3c2n1 | -4.54 (active)
83 | CN1/C(=C\C=C(/C#N)C(=O)Nc2ccc(Cl)cc2)C(C)(C)c2ccccc21 | 8.8
84 | CC(=O)C(=Cc1cn(-c2ccccc2)nc1-c1ccccc1)C(C)=O | 3.2
85 | COc1ccccc1/C=N/n1c(N)c(S(=O)(=O)c2cccs2)c2nc3ccccc3nc21 | -3.63 (active)
86 | CCOc1cccc(-c2nn3c(-c4cc(C)[nH]n4)nnc3s2)c1 | 1.99
87 | CC(=O)Nc1ccc(N2C(=O)C3C4CC(=O)C(c5ccccc54)C3C2=O)cc1 (stereo unspecified) | -5.05 (active)
88 | O=[N+]([O-])c1ccc(-c2ccc(/C=N/Nc3nc(N4CCCCC4)nc(N4CCCCC4)n3)o2)cc1 | 5.14
89 | O=C(CSc1ncn[nH]1)NCc1ccccc1 | 5.42
90 | CNc1nc2c(c(=O)n(C)c(=O)n2C)n1Cc1ccccc1 | -5.04 (active)
91 | CCc1cccc2cc3c(N)c(C(=O)Nc4ccc(S(=O)(=O)N5CCCC5)cc4)sc3nc12 | 8.59
92 | Cc1ccc(N2C(=O)c3cccc4c(N5CCN(C)CC5)ccc(c34)C2=O)c2cccnc12 | 5.89
93 | CC1CC(C)CN(C(=O)c2cccc3c2-c2ccccc2C3=O)C1 (stereo unspecified) | 3.97
94 | c1cc2c3c(cccc3c1)NC1(CCCCCC1)N2 | -4.13 (active)
95 | CCOC(=O)C1C(=O)C=C(/C=C/c2ccc(N(C)C)cc2)CC1c1ccccc1 (stereo unspecified) | 9.81
96 | CCCc1n[nH]c2c1C(=O)C(C(=O)OC)C(C)(C)C2 (stereo unspecified) | 3.65
